# According to PubChem BioAssay AID1347071 (National Center for Advancing Translational Sciences (NCATS), 2019):
# About 260 (0.063%) of roughly 410,000 compounds were called active. Another 2% or so got no clear call; they are omitted. Calls follow the shape of the dose curve; as a rule, active = well fitted activation curve with a large enough effect; inconclusive = small, poorly fitted or top-dose-only effect; inactive = no such curve, though single readings can be large or run the other way. The list comes from a sample in which actives are over-represented; it also holds similar structures and randomly drawn compounds. A call without a number means that no potency is given here.
# Assay: qHTS for compounds that reverse cellular toxicity of Amyloid beta (A-beta) peptide in yeast: Primary Screen; also: nearly all actives have a fitted effect of over 55% in size
# Conditions: yeast expressing A-beta42, growth rescue, OD600, 48 h; series mostly up to 46.1 µM
# Source text: The A-beta peptide is produced by the processing of the amyloid precursor protein (APP) by two proteases, beta and gamma secretases. […] A-beta42 is regarded as the most amyloidogenic form due to its hydrophobicity; however, precisely how A-beta42 induces neurotoxicity is unclear. To understand further this biology and its potential therapeutic implications for human neurodegenerative disease, a quantitative high-throughput screen for compounds that reverse the cellular toxicity of the A-beta peptide was developed. A yeast based screen was used because it recapitulates the salient feature of protein mis-folding disorder accurately. This cell-based phenotypic screen provides a significant, unbiased advantage by letting the compounds and models inform us which proteins or pathways are most relevant. The ideal chemical candidates would therefore have activity in both our primary yeast and secondary neuronal toxicity assays, as well as in mouse models. They will be valuable tools for dissecting diverse protein homeostasis pathologies and could potentially become the focus for future pre-clinical development. For this luminescence assay, inhibition of A-beta rescues the toxic effect in the yeast cell, resulting in increase of signals and the desired phenotype of "Activator". This screen is run against the Molecular Libraries Small Molecule Repository (MLSMR) and the NCGC Sytravon Library Collection.
# NIH Chemical Genomics Center [NCGC]
# NIH Molecular Libraries Probe Centers Network [MLPCN]
# Assay Submitter (PI): Susan Lindquist, Whitehead Institute, Massachusetts Institute of Technology
# [1] Vassar R,et al (1999). Beta-secretase cleavage of Alzheimer's amyloid precursor protein by the transmembrane aspartic protease BACE. Science. 286: 735-741.
# [2] Yan R, et al (1999). Membrane-anchored aspartyl protease with Alzheimer's disease beta-secretase activity. Nature. 402: 533-536.
# Two and a half microliter / well of yeast growth medium were dispensed in a 1536 assay plate. Compounds were pinned using the Kalypsys robotic system followed by addition of 2.5 uL / well yeast solution. The assay plates were incubated at 30 C. After 48 hr, the absorbance signal at 600 nm was obtained using the PerkinElmer ViewLux plate reader to assess yeast growth. The data was normalized to the positive control of an equimolar mixture of ferric chloride (FeCl3) and clioquinol and to the negative control DMSO.
# Potency is read from the fitted curve at half-maximal effect.
row,Structure (SMILES),Potency
1,Cc1ccc2nc(COc3cccc(NC(=O)c4cccc(Cl)c4)c3)cc(=O)n2c1,inactive
2,CCCCCn1c(=O)[nH]c2cc(C(=O)NCCN(C)CCCC)ccc2c1=O,inactive
3,CCCn1c(=S)[nH]c2ccc(C(F)(F)F)cc21,inactive
4,CCOC(=O)c1cc(NC(=O)c2ccc(F)cc2)c(=O)n2c1oc1ccccc12,inactive
5,CCc1ccc(NC(=O)c2nn(-c3ccc(C)cc3)c(=O)n(C)c2=O)cc1,inactive
6,O=C(Nc1c(C(=O)N2CCN(c3ccc(F)cc3)CC2)oc2ccccc12)c1ccco1,inactive
7,O=C(NC1CCCCC1)c1ccc2c(c1)N(Cc1ccc(Cl)cc1)C(=O)c1ccccc1S2=O (stereo not given),inactive
8,CCOCCCn1c(SCC(=O)Nc2ccc(CC)cc2)nc2ccccc2c1=O,inactive
9,COc1ccc(NS(=O)(=O)c2cc3c4c(c2)CC(=O)N4CCC3)cc1Cl,inactive
10,Cn1c(=O)cc(OCC(=O)N2CCN(c3ccccc3)CC2)c2ccccc21,inactive
11,COc1ccc(NC(=O)NC(C)c2c(-n3cccc3)sc(C)c2C)cc1OC (stereo not given),inactive
12,CCc1cc2c(cc3c(=O)n(CC(=O)NCc4cccc(Cl)c4)nc(CC)n32)s1,inactive
13,Cc1ccc(-c2nc3ccccn3c2Nc2c(C)cccc2C)o1,inactive
14,CC(Sc1oc(-c2ccco2)nc1S(=O)(=O)c1ccc(Br)cc1)c1ccccc1 (stereo not given),inactive
15,CCc1cccc(C)c1Nc1c(-c2ccc(N(C)C)cc2)nc2ncccn12,inactive
16,CCCn1c2ccccc2c2cnn(CC(=O)N3CCCC(C(=O)OCC)C3)c(=O)c21 (stereo not given),inactive
17,Cc1nn(CC(=O)NCCc2ccccc2)c(=O)c2c1sc1ccccc12,inactive
18,CCOC(=O)N1CCc2c(sc3c2c(=O)n(Cc2ccccc2)c(=O)n3CC(=O)Nc2cccc(C)c2)C1,inactive
19,O=C1[C@H]2[C@@H](c3ccc(C(F)(F)F)cc3)N[C@]3(CCCN(Cc4ccc(Cl)cc4)C3=O)[C@H]2C(=O)N1Cc1ccccc1,8.91 µM (active)
20,O=C(CSc1ccc([N+](=O)[O-])cn1)Nc1ccc(N2CCOCC2)c(Cl)c1,22.4 µM (active)
21,Cc1cccc(C)c1NC(=S)N(Cc1cccnc1)Cc1ccccc1Cl,inactive
22,Cc1nn(C(C)C(=O)Nc2ccc(C(C)C)cc2)c(=O)c2c1sc1ccccc12 (stereo not given),inactive
23,FC(F)(F)c1ccccc1Cc1c(-c2ccccc2)nc2c3ccccc3ccn12,12.6 µM (active)
24,COc1ccccc1CN1CCC(CNC(=O)c2cnn(-c3ccccc3Cl)c2C2CCN(C(=O)OC(C)(C)C)CC2)CC1,inactive

row,Structure (SMILES),Potency
1,CCN1C(=O)c2ccccc2S(=O)c2ccc(C(=O)NCc3ccc(F)cc3)cc21 (stereo not given),inactive
2,COc1cccc(-n2cc(C(=O)NCc3cccc(Cl)c3)c3ccccc3c2=O)c1,inactive
3,Cn1c(=O)n(Cc2c(F)cccc2Cl)c(=O)c2c1nc1n2CCN1c1ccc(F)cc1,inactive
4,COc1ccc(-c2nc3ccccc3o2)cc1NC(=O)c1cc([N+](=O)[O-])ccc1N1CCOCC1,inactive
5,Cn1c(=O)c2c(-c3ccccc3Br)n(Cc3ccccc3)cc2n(C)c1=O,inactive
6,CNS(=O)(=O)c1ccc2c(c1)[nH]c(=S)n2C,inactive
7,Cc1ccc(Cl)cc1N1CCN(C(=O)c2cccn3c(=O)c4cc(Cl)ccc4nc23)CC1,inactive
8,CCOC(=O)c1c(NC(=O)/C(C#N)=C/c2ccccc2)sc2c1CCC2,inactive
9,COc1cccc(-c2cc(C(=O)Nc3ccc(C)cc3)[nH]n2)c1,inactive
10,CCc1ccc(NC(=O)CN2C(=O)C(c3ccccc3)=NC23CCCCCC3)cc1,inactive
11,COc1ccc(OC)c(-c2noc(N3CCN(c4cc(Cl)ccc4C)CC3)n2)c1,inactive
12,N#Cc1ccc(-c2nc3c(Cl)cc(C(F)(F)F)cn3c2Cc2ccccc2C(F)(F)F)cc1,inactive
13,CCS(=O)(=O)N1CCc2cc(C(=O)NCc3ccc(OC)cc3)ccc21,inactive
14,CCCCOC(=O)CSc1ncnc2sc3c(c12)CCC(C)C3 (stereo not given),inactive
15,Cc1nn(-c2ccc(F)cc2)c(-n2cccc2)c1C(=O)N1CCN(c2ccccc2)CC1,inactive
16,COCCN(Cc1ccco1)C(=O)Cn1ncc2c([nH]c3ccccc32)c1=O,inactive
17,COc1cc(OC)c(NC(=O)c2nc(-c3ccncc3)no2)cc1Cl,inactive
18,CCOc1ccccc1NC(=O)CSc1ncc(S(=O)(=O)c2ccc(C(C)(C)C)cc2)c(=O)[nH]1,inactive
19,COCCn1c(SCC(=O)c2cc(C)ccc2C)nc2cc(C(=O)NC3CCCC3)ccc2c1=O,inactive
20,CC1=C(C(=O)Nc2ccccc2Cl)C(c2cccs2)n2ncnc2N1 (stereo not given),inactive
21,COc1ccc(Cn2ccn(CC(=O)Nc3cc(C)ccc3C)c(=O)c2=O)cc1,inactive
22,COc1ccc(N2CCN(C(=O)CSCc3nc(-c4ccccc4Cl)oc3C)CC2)cc1,inactive
23,COc1ccc(C(=O)NC(=S)NC2CCCCC2)cc1,12.6 µM (active)
24,COc1ccc(S(=O)(=O)c2cn(C)c3cc(N4CCCCC4)c(F)cc3c2=O)cc1,inactive

row,Structure (SMILES),Potency
1,CCC(=O)Nc1ccccc1-c1nc2ccccc2n(CC(=O)Nc2ccc(C)c(C)c2)c1=O,inactive
2,COc1ccc(CNC(=O)Cc2coc3ccc(C(C)C)cc23)cc1,inactive
3,COc1cc(C(=O)Nc2ccc(OCc3cc(=O)n4cc(C)sc4n3)cc2)cc(OC)c1OC,inactive
4,COc1ccc2cc(CNc3ccc(OC)c(OC)c3)c(=O)n(CC(=O)Nc3ccccc3F)c2c1,inactive
5,CCn1c(CN2CCC(C)CC2)nc2cc(NC(=O)c3ccccc3[N+](=O)[O-])ccc21,inactive
6,COc1ccc(S(=O)(=O)N2CCN(C(=O)NC3CCCCC3)CC2)cc1,inactive
7,CC1CCCN(S(=O)(=O)c2ccc3[nH]c(=O)cc(C(=O)NCCc4ccc(Cl)cc4)c3c2)C1 (stereo not given),inactive
8,CCOc1ccc(CNC(=O)c2cc(=O)[nH]c3ccc(S(=O)(=O)N4CCCCC4)cc23)cc1,inactive
9,Cc1ccc(N2CCN(C(=O)CCc3c(C)nc4c(c3C)c(=O)n(C)c(=O)n4C)CC2)c(C)c1,inactive
10,CCOC(=O)C1CCN(c2csc3ccc(C)cc3c2=O)CC1,inactive
11,COc1ccc(Cn2c(C(=O)O)c(CNCc3cccc(OC)c3)c3ccc(C)cc32)cc1,inactive
12,COc1ccc(CN2CCc3nc(Nc4ccccc4)ncc3C2)c(OC)c1OC,inactive
13,CCOc1ccc(NC(=O)CCC(=O)N2CC(C)Oc3ccc(C)cc32)cc1 (stereo not given),inactive
14,CCc1cccc(NC(=O)Cn2nc(CC)n3c(cc4cc(C)ccc43)c2=O)c1,inactive
15,COc1cc2c(cc1OC)C(COc1ccc(F)cc1)N(C(=O)c1ccccc1F)CC2 (stereo not given),inactive
16,CCCN(CCC)C(=O)C1CCCN(c2ncnc3c2nc2n3CCCCC2)C1 (stereo not given),inactive
17,CC1=C(c2ccc(C)cc2)S(=O)(=O)NC1=NCCCN1CCN(c2cc(C)ccc2C)CC1,inactive
18,O=S(=O)(Nc1ccc2nc(-c3cccc(Cl)c3)oc2c1)c1ccccc1,inactive
19,CC(C)S(=O)(=O)c1oc(-c2ccc(F)cc2)nc1S(=O)(=O)c1ccc(F)cc1,inactive
20,COc1ccc(CCN2C(=O)c3oc4cc(C)cc(C)c4c(=O)c3C2c2ccccc2F)cc1OC (stereo not given),inactive
21,Cc1ccc(C)c(N2CCN(CCCNC(=O)Nc3ccc(Cl)cc3)CC2)c1,inactive
22,O=c1cc(COc2cccc(C(F)(F)F)c2)nc2sc3c(n12)CCCC3,inactive
23,COc1ccc(-n2ccn(CC(=O)Nc3ccc(C)c(C)c3)c(=O)c2=O)cc1OC,inactive
24,CCn1c(CNC(=O)C23CC4CC(CC(C4)C2)C3)nnc1SCC(=O)Nc1ccc(OC)cc1,inactive

row,Structure (SMILES),Potency
1,CCOc1ccc(CNC(=O)c2cccc(Nc3nc4ccccc4n4nnnc34)c2)cc1OC,inactive
2,CCOc1ccc(-n2c(C)nc3c(cnn3-c3ccc(C)cc3)c2=O)cc1,inactive
3,CCn1cc(C(=O)N2CCN(c3cc(C)ccc3C)CC2)c(=O)c2cc(S(=O)(=O)N(C)C3CCCCC3)ccc21,inactive
4,CCCNc1ncnc2c1c(-c1ccccc1)cn2-c1ccc(OCC)cc1,inactive
5,COc1ccc(-c2nn(CC(=O)NC3CCCC3)c3c2cnc2ccc(F)cc23)cc1,inactive
6,CCC(=O)N1c2ccccc2CC1C(=O)N1CCN(c2ccccc2)CC1 (stereo not given),inactive
7,COc1ccc(-c2cn3nc(N4CCCC(C(=O)NCCCOC(C)C)C4)sc3n2)cc1 (stereo not given),inactive
8,CCCc1nc2c3ccccc3ccn2c1Cc1ccccc1C(F)(F)F,inactive
9,COc1cccc(C(=O)NC2(C(F)(F)F)C(=O)Nc3c2c(=O)[nH]c(=O)n3-c2ccc(C)cc2)c1 (stereo not given),inactive
10,COc1cc(CNCCSc2nnnn2C)ccc1OCc1ccc(Cl)cc1Cl,inactive
11,CCOC(=O)c1ccc(N2C(=O)c3n[nH]c(-c4ccco4)c3C2c2ccc(O)cc2)cc1 (stereo not given),inactive
12,COc1cccc(CNCc2c(C(=O)O)n(Cc3ccc(C)cc3)c3cc(C)ccc23)c1OC,inactive
13,O=C(CSc1nccn1-c1ccc(F)cc1)Nc1cccc2ccccc12,inactive
14,COc1ccc(CCNC(=O)c2cc3cccc4c3n2CC(C)S4)c(OC)c1OC (stereo not given),inactive
15,CCCNC(=S)N1CCC(NC(=O)c2ccc(OC)cc2)CC1,inactive
16,CCOC(=O)c1cc2c(=O)n3ccccc3nc2n(CCCOC)c1=NC(=O)C(C)Oc1ccccc1 (stereo not given),inactive
17,Cc1ccc(C)c(Nc2nnc(-c3ccc(C)c(S(=O)(=O)N4CCCCC4)c3)c3ccccc23)c1,inactive
18,O=C(Nc1cc(Cl)cc(Cl)c1)c1ccc2c(c1)N(Cc1cccc(Cl)c1)C(=O)c1ccccc1S2=O (stereo not given),inactive
19,CCOC(=O)c1ccc(NC(=O)c2c(NCc3cccc(OC)c3)sc3c2CCC3)cc1,inactive
20,Cc1cccc(Cn2c(CN3CCC(C(=O)NCc4ccccc4Cl)CC3)cc3ccccc32)c1,inactive
21,O=C(CSc1nnc(-c2ccccc2F)o1)Nc1cccc(C(F)(F)F)c1,inactive
22,CCOC(=O)c1nnn(CC(=O)NC(=O)Nc2ccccc2F)c1C(=O)OCC,inactive
23,Cc1c(Cl)cccc1NC(=S)N(Cc1ccccc1)Cc1cccnc1,inactive
